Experimental findings from PubChem BioAssay (NCATS) are described below.

Usually AC50 stands for the midpoint of the concentration-response curve, whichever way the signal moves.

Values joined by “and” are separate entries in the source; they are usually repeats but may differ in a detail not shown here. Equal values may be shown once. Active and inactive are the calls of the source. No rule for the calls is given here.

For this experiment the following is noted: Ebola virus entry assay, reporter ratio channel; AC50: Channel type: primary unless noted; outcome: Channel type: primary unless noted.
With `CN(C)CCC[C@@]1(c2ccc(F)cc2)OCc2cc(C#N)ccc21`, the concentration at half-maximal activity (AC50) is 39.8 µM (active).

Take `COC(=O)C1=C(C)NC(C)=C(C(=O)OCCN(C)Cc2ccccc2)C1c1cccc([N+](=O)[O-])c1` (configuration not stated): the AC50 is 10 µM (active).

Consider `CNCC[C@@H](Oc1ccccc1C)c1ccccc1`, for which the half-maximal activity concentration (AC50) is 10 µM (active).

With `C[C@@H](O[C@H]1OCCN(Cc2n[nH]c(=O)[nH]2)[C@H]1c1ccc(F)cc1)c1cc(C(F)(F)F)cc(C(F)(F)F)c1`, the concentration at half-maximal activity (AC50) was 28.2 µM (active).

Consider `CCOC(=O)N1CCC(=C2c3ccc(Cl)cc3CCc3cccnc32)CC1`, for which the AC50 was 6.31 µM (active).

For the compound `CCc1nn(CCCN2CCN(c3cccc(Cl)c3)CC2)c(=O)n1CCOc1ccccc1`, the AC50 was 31.6 µM (active).

Take `CCCCc1oc2ccc(NS(C)(=O)=O)cc2c1C(=O)c1ccc(OCCCN(CCCC)CCCC)cc1`: the outcome was “inactive [Channel type: confirmation]”.

As to `CCCN(CCc1cccs1)[C@H]1CCc2c(O)cccc2C1`, the AC50 was 25.1 µM (active).

Regarding `COC(=O)[C@H]1[C@H]2C[C@@H]3c4[nH]c5cc(OC)ccc5c4CCN3C[C@H]2C[C@@H](OC(=O)c2cc(OC)c(OC)c(OC)c2)[C@@H]1OC`, the half-maximal activity concentration (AC50) was 25.1 µM (active).

As for `CC[C@]1(O)C[C@@H]2CN(CCc3c([nH]c4ccccc34)[C@@](C(=O)OC)(c3cc4c(cc3OC)N(C)[C@H]3[C@@](O)(C(=O)OC)[C@H](OC(C)=O)[C@]5(CC)C=CCN6CC[C@]43[C@@H]65)C2)C1`, the concentration at half-maximal activity (AC50) is 1 µM (active) and 891 nM (active).

As for `OCCN(CCO)c1nc(N2CCCCC2)c2nc(N(CCO)CCO)nc(N3CCCCC3)c2n1`, the result was inactive.

In the case of `CN1CCC[C@@H]1CCO[C@](C)(c1ccccc1)c1ccc(Cl)cc1`, the AC50 was 1.41 µM (active).

As to `CNCCCN1c2ccccc2CCc2ccccc21`, the AC50 was 7.94 µM (active).

`Cc1ccccc1C(OCCN(C)C)c1ccccc1` (configuration not stated): the AC50 is 8.91 µM (active).

For `CNCC[C@H](Oc1cccc2ccccc12)c1cccs1`, the AC50 was 3.55 µM (active).

Take `CNCCCC1c2ccccc2C=Cc2ccccc21`: the half-maximal activity concentration (AC50) is 8.91 µM (active).

For the compound `CSc1ccc2c(c1)N(CCC1CCCCN1C)c1ccccc1S2` (configuration not stated), the AC50 was 3.16 µM (active).

As to `CN(C)c1cc(NC(=O)CNC(C)(C)C)c(O)c2c1C[C@@H]1C[C@H]3[C@H](N(C)C)C(=O)C(C(N)=O)=C(O)[C@@]3(O)C(=O)C1=C2O`, the AC50 is 8.91 µM (active).

For the compound `CN(C)CCC=C1c2ccccc2C=Cc2ccccc21`, the half-maximal activity concentration (AC50) is 10 µM (active).

`Cc1nc(Nc2ncc(C(=O)Nc3c(C)cccc3Cl)s2)cc(N2CCN(CCO)CC2)n1`: the concentration at half-maximal activity (AC50) was 7.94 µM (active).

`COc1ccc([C@@H]2Sc3ccccc3N(CCN(C)C)C(=O)[C@@H]2OC(C)=O)cc1`: the AC50 is 25.1 µM (active).

`CN(C)CCCN1c2ccccc2CCc2ccc(Cl)cc21`: the outcome is “inactive [Channel type: confirmation]”.

As to `CC12CC3CC(C)(C1)CC(N)(C3)C2`, the half-maximal activity concentration (AC50) is 14.1 µM (active).

Regarding `CCN(CC)CCN1C(=O)CN=C(c2ccccc2F)c2cc(Cl)ccc21`, the AC50 is 39.8 µM (active).

`CN1CCC(=C2c3ccccc3C=Cc3ccccc32)CC1`: the AC50 was 10 µM (active).

On to `COC(=O)C1=C(C)NC(C)=C(C(=O)OCC(C)C)C1c1ccccc1[N+](=O)[O-]` (configuration not stated), for which the AC50 was 17.8 µM (active).

As to `COc1cc(NCc2ccc3nc(N)nc(N)c3c2C)cc(OC)c1OC`, the AC50 is 28.2 µM (active).

In the case of `C[C@@H](NCCCc1cccc(C(F)(F)F)c1)c1cccc2ccccc12`, the concentration at half-maximal activity (AC50) is 3.55 µM (active).

In the case of `O=C1c2c(O)ccc(O)c2C(=O)c2c(NCCNCCO)ccc(NCCNCCO)c21`, the half-maximal activity concentration (AC50) is 7.94 µM (active).

With `CN(C)CCCN1c2ccccc2Sc2ccc(Cl)cc21`, the AC50 is 3.98 µM (active).

Regarding `Cc1c(O)cccc1C(=O)N[C@@H](CSc1ccccc1)[C@H](O)CN1C[C@H]2CCCC[C@H]2C[C@H]1C(=O)NC(C)(C)C`, the AC50 is 39.8 µM (active).

`O[C@@H](c1cc(C(F)(F)F)nc2c(C(F)(F)F)cccc12)[C@H]1CCCCN1`: the AC50 is 1.58 µM (active).

Turning to `OCCN1CCN(CCCN2c3ccccc3Sc3ccc(C(F)(F)F)cc32)CC1`, the AC50 is 3.16 µM (active).

With `CN1C[C@H]2c3ccccc3Oc3ccc(Cl)cc3[C@@H]2C1`, the AC50 is 14.1 µM (active).

As to `Fc1ccc([C@@H]2CCNC[C@H]2COc2ccc3c(c2)OCO3)cc1`, the AC50 was 3.98 µM (active).

In the case of `OCCN1CCN(CCCN2c3ccccc3Sc3ccc(Cl)cc32)CC1`, the AC50 was 2.24 µM (active).

As to `CN1CCc2cccc3c2[C@H]1Cc1ccc(O)c(O)c1-3`, the AC50 was 28.2 µM (active).
